An excerpt weighted towards active compounds, which were near 4.2% of everything screened.
RecA intein inh – blocks M. tuberculosis RecA intein splicing | P9WHJ3 | cell-free RecA intein splicing, fluorescence | inhibition, % (concentration not given with the values) | 290,000 compounds, 0.75% hits | AID 2221; in the data active = inhibition above about 30%;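 note: 0% = vehicle wells and 100% = reference inhibitor control wells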
Mtb betalactam – beta-lactam sensitization of Mtb H37Rv | M. tuberculosis H37Rv growth with meropenem, percent inhibition | inhibition, % at 25 µM | 330,000 compounds, 0.27% hits | AID 434955; call rule not given here;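 note: growth measured after seven days incubation then overnight dye step; 0% = bacteria only wells and 100% = bacteria with antibiotic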
CCHFV vOTU inh – blocks the CCHF virus ovarian tumor domain protease; CCHFV vOTU protease, Pep-AMC fluorescence; inhibition, % at 11.5 µM; 370,000 compounds, 0.55% hits; AID 651958; note: 0% = vehicle wells with enzyme and 100% = no enzyme wells
Mtb FBA inh – inhibitors of M. tuberculosis fructose-bisphosphate aldolase; purified M. tuberculosis FBA, fluorescence read-out; inhibition, % at 1 µM; 360,000 compounds, 2.3% hits; AID 588726; in the data active = inhibition above about 27%;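 note: 0% = vehicle and 100% = reference inhibitor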
Target sequence (P9WQA3 whole entry, looked up): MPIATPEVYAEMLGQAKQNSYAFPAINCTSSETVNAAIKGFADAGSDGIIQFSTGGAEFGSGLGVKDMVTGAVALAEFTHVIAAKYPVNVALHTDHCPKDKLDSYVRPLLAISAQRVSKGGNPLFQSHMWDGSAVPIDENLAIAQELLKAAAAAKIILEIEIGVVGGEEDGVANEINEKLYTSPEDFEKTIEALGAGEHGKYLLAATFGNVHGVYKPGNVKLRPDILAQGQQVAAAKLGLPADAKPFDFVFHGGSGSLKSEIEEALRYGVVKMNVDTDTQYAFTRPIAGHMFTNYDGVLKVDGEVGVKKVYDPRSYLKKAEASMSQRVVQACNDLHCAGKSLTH
GDH-TPI counter – counter-screen for M. tuberculosis FBA inhibitors: GDH-TPI coupled enzymes | GDH-TPI coupled enzyme counterscreen, NADH absorbance | inhibition, % at 4.8 µM | 360,000 compounds, 1.2% hits | AID 588335;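 note: 0% = DMSO wells and 100% = wells lacking the enzyme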
* marks the source's active call; other numbers are inactive results; i = inactive; ? = inconclusive; . = no result shown; + = active, no number. Cut-off read from the data, not from the text of the source, unless noted: active = inhibition above about 30%; inactive = the rest.

SMILES | RecA intein inh | Mtb betalactam | CCHFV vOTU inh | Mtb FBA inh | GDH-TPI counter
Cc1ccc(-c2nnc3n2N=C(c2ccc(-c4ccccc4)cc2)CS3)cc1 | . | . | 13 | . | .
CSc1ccc(/C=N/n2c(C)nnc2C)cc1 | 2 | 0 | 12 | 1 | 16
O=C1[C@@H]2[C@@H](CN3CN(c4ccccc4)N=C(c4ccccc4)[C@@]23c2ccccc2)C(=O)N1c1ccccc1 | . | . | -30 | 34* | 17
CCn1ncc(Br)c1C(=O)Nc1ccc(-c2ccno2)cc1 | 0 | 4 | 18 | -3 | 8
Cc1cccn2c(=O)c3cc(C(=O)NC4CCS(=O)(=O)C4)sc3nc12 (configuration not stated) | -25 | -9 | -168 | 192* | 27
CC(=O)Nc1sc(N/N=C/c2ccc(O)cc2)nc1-c1ccc(C)cc1 | 2 | 89 | -5 | 5 | 35*
CC(=O)c1ccc(N2CCN(C(=O)CNC(=O)c3ccc(Br)o3)CC2)cc1 | . | . | 15 | 0 | 32*
CC1=NN(C(N)=S)C(=O)C1N=Nc1c(C)n(C)n(-c2ccccc2)c1=O (configuration not stated) | 13 | -1 | 4 | -11 | 31*
O=C(CNc1ccc(F)cc1)c1ccccc1 | 0 | 8 | -2 | 4 | -1
CCc1c(C)sc(NC(=O)/C=C/C(=O)O)c1C(N)=O | . | -2 | -7 | 6 | 7
N#Cc1cc2cc3c(cc2nc1N1CCOCC1)OCO3 | -97 | -9 | -51 | 112* | 1
CC(=O)Nc1ccc(/C=N/NC(=O)c2cc3cc(C)ccc3nc2C)cc1 | -1 | -3 | -8 | 0 | 38*
Cc1ccnc(NC(=O)CCC(=O)N(CC(=O)NC2CCCCC2)Cc2ccccc2)c1 | 1 | -1 | -9 | 5 | 4
COCCn1c(=NC(=O)CSCC(=O)NC2CCCCC2)sc2cc(OC)ccc21 | . | 11 | -3 | -2 | 42*
CC(C)n1nnnc1C1(C)Cn2nccc2C(=O)N1Cc1cccc(C(F)(F)F)c1 (configuration not stated) | . | . | -4 | . | .
Nc1nn(-c2ccccc2)c(N)c1N=Nc1ccccc1 | 5 | -1 | 19 | -1 | 34*
O=[N+]([O-])c1ccc(-c2cn3c(n2)SCC3)cc1 | -1 | 1 | 7 | 1 | 37*
Oc1ccc(C=Nc2ccccc2-c2nc3ccccc3[nH]2)c(O)c1 | -12 | 1 | -251 | 166* | 33*
COC(=O)[C@]12C[C@H](CC(=O)NCc3ccc(OC)c(OC)c3)C(=O)N(Cc3cccc4ccccc34)C1=C[C@H](C1CCCC1)O[C@@H]2C | . | . | 20 | . | .
O=C(NN=Cc1ccccc1C(=O)O)c1ccc(NS(=O)(=O)c2cccs2)cc1 | . | 5 | 14 | -1 | 37*
COc1ccc(Cc2nc(=S)[nH][nH]2)cc1Br | . | -3 | 1 | 0 | 0
COc1ccc(C(=O)OCCN(C)C2CN(Cc3cn(Cc4ccccc4Cl)nn3)S(=O)(=O)C2)cc1OC (configuration not stated) | . | . | -3 | . | .
COC(=O)c1cc(Cl)ccc1NCC(N)c1ccccc1 (configuration not stated) | . | . | -176 | 115* | .
CN1CCN(c2nc3ccccc3nc2C(C#N)S(=O)(=O)c2ccccc2)CC1 (configuration not stated) | 0 | -3 | -5 | . | .
CC(C)Cn1cc(C(=O)N2CCC3(CC2)OCCO3)c2c3ccccc3n(C)c2c1=O | . | 0 | -32 | 37* | 11
SMILES | RecA intein inh | Mtb betalactam | CCHFV vOTU inh | Mtb FBA inh | GDH-TPI counter
CCN1CCN(c2ccc(S(=O)(=O)N3CCCCC3)cc2NC(=O)/C=C/c2ccc(OC)c(OC)c2)CC1 | 5 | 3 | -1 | -3 | 20
CC1(C)OC(C)(C)/C(=C\c2ccc(OCC(N)=O)cc2)C1=O | . | -1 | 12 | -6 | 35*
O=C(NCCN1C(=O)S/C(=C\c2cccnc2)C1=O)C1=NN(c2ccccc2)C(=O)CC1 | 4 | -3 | 2 | -1 | 9
O=c1ccc2cc(O[C@@H]3O[C@H](CO)[C@@H](O)[C@H](O)[C@H]3O)c(O)cc2o1 | . | . | -278 | + | 18
CCOc1ccc(NC2OC(C)C(O)C(O)C2O)c([N+](=O)[O-])c1 (configuration not stated) | -1 | 4 | -3 | 112* | 7
COc1ccc(C2C3=C(CC(c4ccco4)CC3=O)Nc3ccccc3N2C(C)=O)cc1 (configuration not stated) | 3 | 4 | 1 | 1 | 34*
O=C(N/N=C/c1c(F)c(F)c(F)c(F)c1F)c1cccc(S(=O)(=O)N2CCOCC2)c1 | 7 | 99 | 6 | -3 | -6
O=C(N/N=C/c1ccc[nH]1)c1cc(-c2cccs2)nc2ccccc12 | 3 | 56 | 7 | 8 | 14
C=CCNc1nc(NCC)nc(N2CCOCC2)n1 | -3 | -15 | 0 | -2 | -2
CCCc1cc(NCC2CCCO2)n2c(nc3ccccc32)c1C#N (configuration not stated) | -93 | -12 | -138 | 192* | 15
CN1/C(=C/C=N/n2cnnc2)C(C)(C)c2ccccc21 | -8 | 1 | 2 | 3 | 45*
Cn1c(=O)c2c(ncn2Cc2ccc(O)c([N+](=O)[O-])c2)n(C)c1=O | . | . | -2 | . | .
COc1ccc(-n2c(COc3ccc(Cl)cc3)nnc2SCc2nc3ccccc3[nH]2)cc1 | . | . | 22 | . | .
COC(=O)C1CCCN(C(=O)C2CCN(S(=O)(=O)c3ccccc3[N+](=O)[O-])CC2)C1 (configuration not stated) | . | . | -3 | . | .
CCOC(=O)c1ccc(N=NN(C)C)cc1 | 1 | 1 | -11 | 0 | 36*
COc1ccc(OC)c(/C=N\NC(=O)c2ccc(=O)n(C)c2)c1 | -3 | -3 | -18 | 11 | 22
NC(=O)c1cccc2c1-c1ccccc1/C2=N/NC(N)=S | 2 | ? | -4 | -2 | 41*
Cc1ccc(N2CC(NS(=O)(=O)c3cccnc3)CC2=O)cc1C (configuration not stated) | 0 | 1 | -10 | 4 | -2
C[C@H](O)[C@H](O)[C@H]1CNc2nc(N)[nH]c(=O)c2N1 | -54 | 4 | -120 | 73* | 18
CCCC(=O)Nc1cccc(-c2cn3cccnc3n2)c1 | -1 | -8 | -230 | 189* | 30
CS(=O)(=O)N1CCN(C(=O)c2cc(-c3cccs3)nc3ccccc23)CC1 | 1 | -4 | -88 | 125* | 31*
COC(=O)/C=c1/s/c(=C(/C#N)C(=O)N2CCOCC2)n(-c2ccccc2)c1=O | 1 | -1 | -2 | 2 | 40*
COc1ccc(CN2C(=O)C(CC(=O)NCCCCc3ccccc3)CC(C(=O)N(C(C)C)C(C)C)=C2C)cc1 (configuration not stated) | . | . | 21 | 4 | 4
CC(=O)Nc1ccc(S(=O)(=O)C(C#N)c2nc3ccccc3nc2NCCCO)cc1 (configuration not stated) | . | -4 | -268 | + | 24
